Several values for one entry are separate records, joined by “and”; a condition that tells them apart may be missing. Identical values can stand only once. This is part of a sample that, as a whole, favours compounds with a hit. Of some 83,000 tested, about 20% had one in any assay.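 Activity criterion: percent growth below 10, measured after cells in 96-well plates were exposed to a single compound concentration for 48 hours.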 Values without a mark were called inactive. Activity calls are given as the source filed them.
Experiments:
Experiment in all cases: NCI-60 one-dose screen, 48 h (100 = growth as untreated, 0 = no growth, -100 = all killed)
Conditions in all cases: 10 µM unless noted
[1] = system: HCT-15 colon
[2] = system: HT29 colon
[3] = system: SNB-75 CNS
[4] = system: SNB-19 CNS
[5] = system: U251 CNS
[6] = system: PC-3 prostate
[7] = system: SK-MEL-5 melanoma
[8] = system: UACC-62 melanoma
[9] = system: LOX IMVI melanoma
[10] = system: SK-MEL-28 melanoma
[11] = system: SK-MEL-2 melanoma
[12] = system: EKVX NSCLC
[13] = system: SN12C renal
[14] = system: UO-31 renal
[15] = system: TK-10 renal
[16] = system: ACHN renal
[17] = system: CAKI-1 renal
[18] = system: A498 renal
[19] = system: CCRF-CEM leukemia
[20] = system: MOLT-4 leukemia

C=CCSc1nnc(-c2c(C)nc3sccn23)o1
growth [1]: 92.7% | growth [2]: 96.1% | growth [3]: 69.1% | growth [4]: 82.7% | growth [5]: 88% | growth [6]: 88.9% | growth [7]: 95.5% | growth [8]: 74.4% | growth [9]: 95.5% | growth [10]: 96.7% | growth [11]: 104% | growth [12]: 76.4% | growth [13]: 96.8% | growth [14]: 71.8% | growth [15]: 124% | growth [16]: 88.5% | growth [17]: 77.9% | growth [18]: 96.9% | growth [19]: 90.3% | growth [20]: 116%

COc1ccc2[nH]cc(-c3cc4nc(-c5cn(C)c6ncccc56)cc(N)n4n3)c2c1
growth [1]: -25.1% (active) | growth [2]: -59.1% (active) | growth [3]: 51.8% | growth [4]: 26% | growth [5]: -42.4% (active) | growth [6]: 9.79% (active) | growth [7]: -56.5% (active) | growth [8]: 85.9% | growth [9]: -85.3% (active) | growth [10]: 82.6% | growth [11]: 97.2% | growth [12]: 55.1% | growth [13]: 26.2% | growth [14]: 12.3% | growth [15]: 78.1% | growth [16]: 7.66% (active) | growth [17]: -65.2% (active) | growth [18]: 116% | growth [19]: -34.3% (active) | growth [20]: -9.04% (active)

c1n[nH]cc1-c1nc2ccc3[nH]ncc3c2c2c1CC1(CCOCC1)CC2
growth [1]: 39% | growth [2]: 25.9% | growth [3]: 6.74% (active) | growth [4]: 37.4% | growth [5]: 29.3% | growth [6]: 47.4% | growth [7]: 29% | growth [8]: 14% | growth [9]: 29.2% | growth [10]: 27.1% | growth [11]: 24.5% | growth [12]: 55.3% | growth [13]: 28.8% | growth [14]: 55.4% | growth [15]: 29.2% | growth [16]: 22.1% | growth [17]: 4.86% (active) | growth [18]: -3.86% (active) | growth [19]: 19.3% | growth [20]: 22.2%

COc1ccc(NC(=O)Cn2c(/C=C/c3ccc([N+](=O)[O-])cc3)nc3ccccc3c2=O)cc1
growth [1]: 73.7% | growth [2]: 85.5% | growth [3]: -32.7% (active) | growth [4]: 32.2% | growth [5]: 32.2% | growth [6]: 89.7% | growth [7]: 52.6% | growth [8]: 73.2% | growth [9]: 61.5% | growth [10]: 80.8% | growth [11]: 78.9% | growth [12]: 74.4% | growth [13]: 62.3% | growth [14]: 22.9% | growth [15]: 25.5% | growth [16]: 51.9% | growth [17]: 63.2% | growth [18]: 85.8% | growth [19]: 103% | growth [20]: 114%

Cn1cc(-c2cc(N)n3nc(-c4c[nH]c5ccc(Cl)cc45)cc3n2)c2cc(Br)cnc21
growth [1]: -80.2% (active) | growth [2]: -72% (active) | growth [3]: -24.4% (active) | growth [4]: 2.78% (active) | growth [5]: -73.9% (active) | growth [6]: -52.4% (active) | growth [7]: -57% (active) | growth [8]: -59.6% (active) | growth [9]: -93.3% (active) | growth [10]: -25.9% (active) | growth [11]: -49.9% (active) | growth [12]: 0.312% (active) | growth [13]: 42.5% | growth [14]: -39.3% (active) | growth [15]: -53.1% (active) | growth [16]: -76.3% (active) | growth [17]: -63% (active) | growth [18]: 29% | growth [19]: -66.1% (active) | growth [20]: -56.2% (active)

Cc1ccc(Cl)cc1NC(=O)N/C(N)=N/c1nc2ccccc2s1
growth [1]: -22.4% (active) | growth [2]: -69.5% (active) | growth [3]: -4.17% (active) | growth [4]: 12.5% | growth [5]: -43.8% (active) | growth [6]: 2.99% (active) | growth [7]: -56.9% (active) | growth [8]: -11.4% (active) | growth [9]: -83.3% (active) | growth [10]: 19.6% | growth [11]: -20.6% (active) | growth [12]: 15.8% | growth [13]: -40% (active) | growth [14]: -13% (active) | growth [15]: 14.7% | growth [16]: -50.3% (active) | growth [17]: -2.72% (active) | growth [18]: 5.76% (active) | growth [19]: -6.91% (active) | growth [20]: -8.52% (active)

Cc1cccc(NCC(=O)N2CCN(c3ncnc4c3cnn4-c3ccccc3)CC2)c1
growth [1]: 72.9% | growth [2]: 83.5% | growth [3]: 53.5% | growth [4]: 88.9% | growth [5]: 87.1% | growth [6]: 70% | growth [7]: 37.5% | growth [8]: 34.6% | growth [9]: 53.8% | growth [10]: 59% | growth [11]: 46.7% | growth [12]: 53.7% | growth [13]: 76.9% | growth [14]: 34.3% | growth [15]: 93.8% | growth [16]: 45.4% | growth [17]: 47.8% | growth [18]: 108% | growth [19]: 62.7% | growth [20]: 58.2%

Clc1ccc(-c2nc3ccc(-c4nnc(SCc5ccccc5)o4)cc3[nH]2)cc1
growth [1]: -28.9% (active) | growth [2]: 41.5% | growth [3]: 40.4% | growth [4]: 27% | growth [5]: -8.55% (active) | growth [6]: 25.1% | growth [7]: 20.9% | growth [8]: 37.7% | growth [9]: 4.07% (active) | growth [10]: 58.3% | growth [11]: 75.3% | growth [12]: -24.4% (active) | growth [13]: -57.9% (active) | growth [14]: 49.3% | growth [15]: 90.6% | growth [16]: 45% | growth [17]: 37.5% | growth [18]: 112% | growth [19]: 34.1% | growth [20]: 27.7%

COc1ccc(-c2nc3ccccc3n2CC(=O)N=Nc2c(O)[nH]c3ccc(Br)cc23)cc1
growth [1]: 58.1% | growth [2]: 45.4% | growth [3]: 66.8% | growth [4]: 89.3% | growth [5]: 105% | growth [6]: 76.7% | growth [7]: 67.4% | growth [8]: 72.1% | growth [9]: 74.4% | growth [10]: 97.8% | growth [11]: 85.4% | growth [12]: 85% | growth [13]: 97% | growth [14]: 66.7% | growth [15]: 94.8% | growth [16]: 87.8% | growth [17]: 74.9% | growth [18]: 139% | growth [19]: 67.2% | growth [20]: 37.2%

CN1CCN(CCS(=O)(=O)Nc2cc(-c3ccc4ncnc(Nc5ccc(F)c(Cl)c5)c4c3)cnc2Cl)CC1
growth [1]: 24.5% | growth [2]: 12% | growth [3]: 22.1% | growth [4]: 10.1% | growth [5]: 16.5% | growth [6]: 20.2% | growth [7]: -75.9% (active) | growth [8]: -3.28% (active) | growth [9]: -57.5% (active) | growth [10]: 4.33% (active) | growth [11]: -52.2% (active) | growth [12]: -22.2% (active) | growth [13]: 27.7% | growth [14]: 18.2% | growth [15]: 1.24% (active) | growth [16]: 23.2% | growth [17]: 6.32% (active) | growth [18]: -30.9% (active) | growth [19]: 8.02% (active) | growth [20]: -49.7% (active)

COc1ccc2[nH]c(O)c(N=Nc3nc(-c4ccc(Cl)cc4)cs3)c2c1
growth [1]: -53.3% (active) | growth [2]: -18.4% (active) | growth [3]: -66.9% (active) | growth [4]: 24.1% | growth [5]: -75.6% (active) | growth [6]: -10.5% (active) | growth [7]: 8.45% (active) | growth [8]: -32.3% (active) | growth [9]: -54.9% (active) | growth [10]: -24.2% (active) | growth [11]: 14% | growth [12]: -3.25% (active) | growth [13]: -69.2% (active) | growth [14]: -61.4% (active) | growth [15]: 7.57% (active) | growth [16]: -79.1% (active) | growth [17]: -37.6% (active) | growth [18]: -89.7% (active) | growth [19]: 15.7% | growth [20]: -16.5% (active)

Cc1nc(Nc2ccccn2)sc1C1=NNC(c2ccccc2F)C1 (stereo not given)
growth [1]: 20.8% | growth [2]: 30.4% | growth [3]: 62.3% | growth [4]: 56.1% | growth [5]: 51% | growth [6]: 58.5% | growth [7]: 48.7% | growth [8]: 29.4% | growth [9]: 31.5% | growth [10]: 65.9% | growth [11]: 62.1% | growth [12]: 72.4% | growth [13]: 57.9% | growth [14]: 48% | growth [15]: 119% | growth [16]: 56.5% | growth [17]: 61.8% | growth [18]: 101% | growth [19]: 19.1% | growth [20]: 25.4%

CSc1ccc(OCc2nc3ccccc3n2-c2cccc(NS(C)(=O)=O)c2)cc1
growth [1]: 115% and 93.4% | growth [2]: 109% and 110% | growth [3]: 79.6% and 68.9% | growth [4]: 102% and 85.6% | growth [5]: 104% and 76.9% | growth [6]: 80.5% and 93.4% | growth [7]: 98% and 104% | growth [8]: 86.1% and 100% | growth [9]: 88.9% | growth [10]: 119% and 99.1% | growth [11]: 104% and 107% | growth [12]: 103% and 81.3% | growth [13]: 118% and 96.6% | growth [14]: 59.5% and 78.4% | growth [15]: 118% and 128% | growth [16]: 90.8% and 94.9% | growth [17]: 76.7% and 85% | growth [18]: 137% and 153% | growth [19]: 96.7% and 98.6% | growth [20]: 96.7% and 97.4%

Reference: PubChem BioAssay (NCI)
